High-throughput results: PubChem, National Center for Advancing Translational Sciences (NCATS)
BCR signal inh: inhibitors of chronic active B-cell receptor signaling; ABC-DLBCL IkBa-CBG/CBR reporter, luminescence ratio, 4 h; Potency, µM (titrated, usually from 46.1 µM), usual class: inhibitors; 340,000 tested, 0.05% active; active = well fitted inhibition curve with a large enough effect in the signal ratio, with a control signal flat, not every such curve was filed as active; inconclusive = small, poorly fitted or top-dose-only effect, or effect the other way, or a change in a side signal; the % refers to the signal ratio
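Cell line TMD8 (human ABC DLBCL), stably expressing tet-inducible CBG68-IkBa fusion and CBR; IMDM/0.5% FBS; cpd up to 46 uM; dox induction, 4 h, 37C/5% CO2; dual luminescence; green/red ratio; MG132 control.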
TDP1 cell noCPT: qHTS for Inhibitors of human tyrosyl-DNA phosphodiesterase 1 (TDP1): qHTS in cells in absence of CPT. DT40 Tdp1-/- hTDP1 cells, no CPT, ATP luminescence, 48 h. Potency, µM (doses to about 46.2 µM), hits mostly inhibitors. 420,000 tested, 15% active. AID 686978, 2013; note: nearly all actives have a fitted effect of over 55% in size
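No-CPT arm: Tdp1-/-;hTDP1 DT40 cells (400/well) plus compounds, incubated ≥48 hr at 37 °C. Readout CellTiter-Glo luminescence.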
SW480 rerep: induces DNA re-replication in SW480 colon adenocarcinoma cells | Potency, µM (doses to about 46.1 µM), hits mostly activators | 340,000 tested, 1.8% active | SW480 DNA re-replication, Hoechst DNA content imaging, 48 h; note: nearly all actives have a fitted effect of over 55% in size
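SW480 cells exposed to compounds for 48 hr at 37 C, 5% CO2, then Hoechst-stained 40 min. Nuclear DNA content imaged by fluorescence scanning (405 nm excitation, 500-530 nm emission); re-replication scored as increased high-intensity nuclei.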
IL-1B inflam inh: inhibitors of inflammasome signaling (IL-1 beta secretion). THP-1 LPS/ATP IL-1B secretion, AlphaLISA, 16 h; active compounds read low. activity change, % at 57.5 µM. 360,000 tested, 4.7% active. AID 743279; in the data active = activity change below about -50%; inconclusive = mostly about -30% to -49%
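THP-1 cells pretreated 1 hr with compounds (up to 57.5 uM final), then stimulated with LPS (250 ng/mL final) plus ATP (1.25 mM final); secreted IL-1B measured by AlphaLISA after 16 hr, decreased signal indicating inhibition.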
DT40 TDP1 CPT: growth inhibition of DT40 Tdp1-/-;hTDP1 cells with camptothecin (screen for TDP1 inhibitors); AID 686979; Potency, µM (top dose mostly 46.2 µM), actives largely listed as inhibitors; 420,000 tested, 12% active; chicken DT40 Tdp1-/-;hTDP1 cells + 20 nM CPT, ATP luminescence, 48 h; note: nearly all actives have a fitted effect of over 55% in size
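Cell growth measured by CellTiter-Glo luminescence after a minimum 48 h, 37 C compound exposure with 20 nM CPT in Tdp1-knockout DT40 cells stably expressing hTDP1, seeded 400/well; qHTS titration format.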
MCF10A rereplic: inducers of DNA re-replication in MCF 10A breast cells | MCF 10A DNA re-replication, Hoechst nuclear intensity, 48 h | Potency, µM (doses to about 46.1 µM), hits mostly activators | 350,000 tested, 2.9% active | AID 624296; note: nearly all actives have a fitted effect of over 50% in size
A number is an active result; . = inactive; ? = inconclusive; / = not tested or not shown. Rows were chosen to be rich in hits. Some 19% of all compounds tested hit in one or more screens of this group. Unless noted, calls come from the whole dose curve; as a rule, active = well fitted curve in the direction sought with a large enough effect; inconclusive = small, poorly fitted or top-dose-only effect, or another doubt; inactive = no such curve, though single readings can be large; an effect the other way counts as inactive or inconclusive.

SMILES	BCR signal inh	TDP1 cell noCPT	SW480 rerep	IL-1B inflam inh	DT40 TDP1 CPT	MCF10A rereplic
CC(C)(C)OC(=O)C[C@H]1C/C=C\C[C@@H](CC(=O)N(CCO)Cc2ccccc2)C(=O)N[C@H](Cc2c[nH]c3ccccc23)COC1=O	.	18.4µM	.	.	?	?
O=C1C(=O)N(Cc2cccs2)c2ccccc21	.	5.2µM	?	.	4.6µM	?
COc1ccc(C(=O)CSc2nc(SC)ns2)cc1OC	/	?	.	.	.	.
COc1cccc(NC(=O)N(Cc2c[nH]c3ccccc23)C2CCCCC2)c1	/	18µM	/	/	8.2µM	/
Cc1ccc(CNC2CCCCC2)s1	.	.	.	.	.	.
C=COC(=O)NC1CCc2cc(OC)c(OC)c(OC)c2-c2ccc(SC)c(=O)cc21 (stereo not drawn)	/	0.016µM	?	.	0.026µM	.
CC(=O)Nc1ccc(S(=O)(=O)NC(C(=O)O)C(C)O)cc1 (stereo not drawn)	.	.	.	.	.	.
CCCCCCCCN1C(=O)[C@H](CC(=O)NCCC(C)C)C[C@@]2(C(=O)OC)CCCCC=C12	/	16µM	/	-60	?	/
CCc1nc2ccc(C(=O)NCc3ccccc3OC)cn2c1N(C)Cc1ccc(N(C)C)cc1	/	21µM	/	.	21µM	/
C=C(C(=O)c1ccccc1)C(CC(=O)c1ccccc1)c1ccccc1 (stereo not drawn)	.	4.6µM	18µM	-95	4.6µM	9.2µM
CCOc1cc(C(=O)N/N=C/c2cn(-c3ccccc3)nc2-c2cc3ccccc3o2)cc(OCC)c1OCC	/	13µM	.	.	23µM	.
COc1ccccc1NC(=O)NCCCCc1ccccc1	?	.	?	.	.	.
COc1cc2c(NC3CCN(C)CC3)nc(N3CCCN(C)CC3)nc2cc1OCCCN1CCCCC1	/	10µM	/	/	18µM	/
COc1ccc(S(=O)(=O)N2CCN(c3ccc(F)cc3)CC2)cc1OC	.	.	.	.	.	.
Cc1cc(OCC(=O)N(C)Cc2ccccc2)ccc1Cl	.	?	.	.	.	.
Cc1cc(-c2n[nH]c(=S)n2/N=C/c2cccc(O)c2)n[nH]1	.	.	.	.	.	.
COc1cccc(-n2c(SCC(N)=O)nc3c([nH]c4ccccc43)c2=O)c1	?	16.4µM	?	.	18.4µM	.
CC1CCCN(CCOCCOc2ccc(Br)cc2Cl)C1 (stereo not drawn)	.	18µM	?	?	18µM	?
COc1ccc(-c2nc3ccccc3nc2-c2ccc(OC)c(OC)c2)cc1OC	?	.	.	.	.	.
CC(=O)[C@H]1[C@H]([C@H](O)[C@H](O)CO)O[C@](O)(C(=O)O)C[C@@H]1O	.	.	.	.	.	.
Cc1ccc(C(=O)N2CCc3cc(CNC(=O)c4ccccc4F)ccc32)cc1	.	21µM	/	/	?	/
c1csc(C2=NNC(=NC3CCCCC3)SC2)c1	?	23µM	.	.	?	.
CCCN1C(=O)c2ccc(C(=O)Nc3ccccc3C(=O)O)cc2C1=O	?	.	.	.	.	.
COc1ccccc1CCNC(=O)Cc1c(C)c2c(O)cc(C)cc2oc1=O	/	.	/	/	?	/
COc1ccc(C2N=C(Nc3nc4ccccc4o3)NC3=C2C(=O)CC(C)(C)C3)cc1 (stereo not drawn)	/	6.3µM	/	/	6.3µM	/
SMILES	BCR signal inh	TDP1 cell noCPT	SW480 rerep	IL-1B inflam inh	DT40 TDP1 CPT	MCF10A rereplic
CCCN(CCC)C[C@@H]1CCCCN1CCNC(=O)N1c2ccccc2C(=O)Nc2cccnc21	/	.	/	/	.	/
CCOC(=O)N1CCN(c2ccc(C(=O)c3cccc(F)c3)cc2)CC1	.	20.6µM	.	?	13µM	.
CC(C)c1cnc2c(c1SCC(=O)N1CCCCC1)c(=O)n(C)c(=O)n2C	/	?	/	/	23µM	/
Cc1csc(=O)n1CC(=O)Nc1ccc(Cl)cc1F	.	.	.	.	?	.
COc1cccc(NC(=O)N(C)C[C@@H]2OCc3cnnn3CCCC(=O)N([C@H](C)CO)C[C@@H]2C)c1	/	.	/	.	.	/
COc1ccccc1-c1ccc2c(c1)C(C)(Cc1ccc(F)c(Cl)c1)C(=O)N2 (stereo not drawn)	/	?	/	.	?	/
CCOc1ccc(-c2cc(C(=O)Nc3cc(OC)c(OC)c(OC)c3)[nH]n2)c(C)c1	/	?	/	.	?	/
c1ccc(C2Nc3ccccc3Oc3ccccc32)cc1 (stereo not drawn)	.	.	.	.	.	.
CCc1ccc(Cn2ncc3c(C(=O)O)cc(C)nc32)cc1	/	.	.	.	.	.
COc1cc2ccccc2cc1C(=O)N1CCN(c2nc3ccc(F)cc3s2)CC1	.	15µM	/	/	16µM	/
Cc1cccc2[nH]cc(/C=C3/C=Nc4ccccc43)c12	/	4µM	/	/	7.9µM	/
COC(=O)C1C2CC(=O)C(C2)C1C(=O)OC (stereo not drawn)	/	.	.	.	.	.
CCOC(=O)CCC(NC(=O)c1ccc(Nc2nc3ccccc3nc2C(=O)OCC)cc1)C(=O)OCC (stereo not drawn)	/	7.31µM	.	.	10.3µM	.
Cn1cc([N+](=O)[O-])c(C(=O)Nc2nc(-c3ccc(Cl)cc3)cs2)n1	?	?	5.8µM	-120	?	5.2µM
Cc1ccc(-c2cc(C(=O)OCC(=O)N(C)c3c(N)n(Cc4ccccc4)c(=O)[nH]c3=O)c3ccccc3n2)o1	.	?	.	?	?	.
CN(C)CCC(C(=O)c1ccccc1)c1ccccn1 (stereo not drawn)	/	.	.	.	.	.
COC(=O)CCCOc1ccc(Cl)cc1Cl	/	.	/	/	.	/
Cc1ccc2c(=O)n3c(nc2c1)C(CC(C)C)NC(=O)c1ccc(Cl)cc1-3 (stereo not drawn)	.	/	/	/	/	/
